# From ChEMBL document CHEMBL3988442, “University of Dundee, Small-Polar-MMV Screening Library” (2021)
# For part of these data: Potency and affinity values are given separately.
# Experiments:
# Design in all cases: scale not given: direction of the effect not stated beside the values
# [1] = target: Protein translocase subunit SecA (Escherichia coli (strain K12)) (UniProt P10408); test: Assay to Identify E. coli SecA ATPase Inhibitors; type: functional; conditions: 30 µM
# [2] = target: T1, Ubiquitin-activating enzyme e1, putative (Leishmania donovani (strain BPK282A1)) (UniProt E9BSI1); test: Leishmania donovani Ubiquitin Activating Enzyme (LdE1); type: functional; conditions: 30 µM
# T1 sequence (whole entry): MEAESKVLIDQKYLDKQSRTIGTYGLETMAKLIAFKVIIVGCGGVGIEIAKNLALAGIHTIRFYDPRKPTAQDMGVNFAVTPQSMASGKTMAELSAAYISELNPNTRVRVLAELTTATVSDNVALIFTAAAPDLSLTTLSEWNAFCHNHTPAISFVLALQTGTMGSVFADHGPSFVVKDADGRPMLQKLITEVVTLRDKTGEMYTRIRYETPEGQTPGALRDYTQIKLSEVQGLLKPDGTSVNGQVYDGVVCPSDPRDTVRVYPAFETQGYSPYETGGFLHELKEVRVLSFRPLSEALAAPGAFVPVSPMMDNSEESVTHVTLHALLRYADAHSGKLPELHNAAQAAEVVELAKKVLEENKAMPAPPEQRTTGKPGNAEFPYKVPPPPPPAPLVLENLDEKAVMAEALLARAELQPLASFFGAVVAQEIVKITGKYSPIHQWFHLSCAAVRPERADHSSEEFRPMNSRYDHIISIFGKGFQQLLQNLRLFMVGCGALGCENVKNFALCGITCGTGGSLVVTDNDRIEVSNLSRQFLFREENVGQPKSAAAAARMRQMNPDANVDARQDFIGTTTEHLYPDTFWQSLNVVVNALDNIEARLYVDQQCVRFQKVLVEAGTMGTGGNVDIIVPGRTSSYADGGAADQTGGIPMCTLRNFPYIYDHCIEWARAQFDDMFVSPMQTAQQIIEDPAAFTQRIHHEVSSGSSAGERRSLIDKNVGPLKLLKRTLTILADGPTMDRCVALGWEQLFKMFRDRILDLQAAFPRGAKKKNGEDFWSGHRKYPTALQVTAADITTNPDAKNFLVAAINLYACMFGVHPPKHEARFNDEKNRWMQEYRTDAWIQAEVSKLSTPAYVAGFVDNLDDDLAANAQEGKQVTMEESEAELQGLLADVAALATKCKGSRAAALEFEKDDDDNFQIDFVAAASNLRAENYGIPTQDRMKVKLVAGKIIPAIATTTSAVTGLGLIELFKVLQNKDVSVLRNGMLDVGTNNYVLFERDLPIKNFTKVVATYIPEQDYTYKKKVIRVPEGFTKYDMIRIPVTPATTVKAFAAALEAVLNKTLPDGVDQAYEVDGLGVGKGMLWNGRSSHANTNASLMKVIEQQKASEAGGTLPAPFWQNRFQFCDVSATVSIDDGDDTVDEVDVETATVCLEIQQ
# [3] = target: AMP-activated protein kinase, AMPK (Homo sapiens) (UniProt P54646+O43741+P54619+Q9UGJ0+Q9Y478+Q13131+Q9UGI9); test: AMP-dependent Kinase enzyme assay. An in vitro enzyme assay that detects ADP turnover that is directly proportional to AMPK activity. This uses naive AMPK that is activated during the assay with MK-8722; type: functional; conditions: 30 µM
# [4] = target: Sialic acid-binding Ig-like lectin 9 (Homo sapiens) (UniProt Q9Y336); test: Hs-Siglec9 ALPHAscreen SOP 20170721; conditions: 10 µM
# [5] = system: Trypanosoma cruzi; test: Trypanosoma cruzi phosphomannomutase and mannose-1-phosphate guanylyltransferase assay; type: functional; conditions: 10 µM
# [6] = target: T2, Arginase-2, mitochondrial (Homo sapiens) (UniProt P78540); test: in vitro enzyme assay to detect the production of urea directly proportional to the activity of Arginase II; type: functional; conditions: 33.3 µM; further: in the data most compounds retested in dose-response had high values
# T2 sequence (whole entry): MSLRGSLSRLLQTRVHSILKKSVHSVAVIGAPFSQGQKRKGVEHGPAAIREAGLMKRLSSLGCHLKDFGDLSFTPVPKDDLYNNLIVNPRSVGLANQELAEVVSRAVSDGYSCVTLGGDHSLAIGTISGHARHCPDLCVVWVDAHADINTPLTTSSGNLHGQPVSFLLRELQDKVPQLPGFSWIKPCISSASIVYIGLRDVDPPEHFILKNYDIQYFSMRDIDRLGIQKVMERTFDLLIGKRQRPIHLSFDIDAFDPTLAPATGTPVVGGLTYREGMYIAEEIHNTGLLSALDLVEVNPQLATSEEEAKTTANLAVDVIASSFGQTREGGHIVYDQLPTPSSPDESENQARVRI
# [7] = target: T3, Proteasome subunit beta (Trypanosoma cruzi) (UniProt O96673); test: Trypanosoma cruzi proteasome chymotrypsin-like activity (TcProtChymo) assay.; further: in the data most compounds retested in dose-response had high values; type: functional; conditions: 9.37 µM
# T3 sequence (whole entry): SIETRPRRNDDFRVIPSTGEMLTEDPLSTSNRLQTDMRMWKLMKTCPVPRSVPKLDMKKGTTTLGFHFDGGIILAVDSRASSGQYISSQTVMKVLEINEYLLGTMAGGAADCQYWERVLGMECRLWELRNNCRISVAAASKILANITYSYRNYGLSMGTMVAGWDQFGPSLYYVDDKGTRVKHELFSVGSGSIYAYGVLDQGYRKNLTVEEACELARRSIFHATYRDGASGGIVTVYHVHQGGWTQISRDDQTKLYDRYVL
# [8] = organism: Homo sapiens; test: To identify inhibition of the IFN signalling (Jak-Stat) pathway via expression of an eGFP reporter gene under the control of an IFN-stimulated response element (ISRE) containing MxA promoter.; type: functional; conditions: 30 µM
# [9] = target: T4, Tyrosyl-tRNA synthetase, putative (Trypanosoma cruzi (strain CL Brener)) (UniProt Q4DSP6); test: Trypanosoma cruzi tyrosyl tRNA synthetase (TcYRS) _High Tyrosine SOP; type: functional; conditions: 30 µM; further: in the data most compounds retested in dose-response had high values
# T4 sequence (whole entry): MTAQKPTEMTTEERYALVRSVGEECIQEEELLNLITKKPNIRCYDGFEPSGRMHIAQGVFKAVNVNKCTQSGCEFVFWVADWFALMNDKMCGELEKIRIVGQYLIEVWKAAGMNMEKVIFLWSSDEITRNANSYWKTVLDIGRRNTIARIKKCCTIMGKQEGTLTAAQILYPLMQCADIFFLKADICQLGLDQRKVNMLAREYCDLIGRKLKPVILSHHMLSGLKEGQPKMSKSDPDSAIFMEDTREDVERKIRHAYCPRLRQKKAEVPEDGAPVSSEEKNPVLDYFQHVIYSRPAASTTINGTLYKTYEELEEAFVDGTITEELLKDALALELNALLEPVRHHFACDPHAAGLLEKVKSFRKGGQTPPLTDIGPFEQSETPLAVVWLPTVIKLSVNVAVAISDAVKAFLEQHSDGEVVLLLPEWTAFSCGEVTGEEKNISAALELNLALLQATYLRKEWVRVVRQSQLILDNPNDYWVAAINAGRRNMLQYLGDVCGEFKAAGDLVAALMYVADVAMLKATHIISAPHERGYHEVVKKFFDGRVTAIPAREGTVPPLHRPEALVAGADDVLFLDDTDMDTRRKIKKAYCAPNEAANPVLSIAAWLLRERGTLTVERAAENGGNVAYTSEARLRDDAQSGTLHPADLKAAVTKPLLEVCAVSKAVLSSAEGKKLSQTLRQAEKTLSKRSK
# [10] = target: T4, Tyrosyl-tRNA synthetase, putative (Trypanosoma cruzi (strain CL Brener)); test: Trypanosoma cruzi tyrosyl tRNA synthetase (TcYRS) SOP; type: functional; conditions: 30 µM
# [11] = target: Chromo domain-containing protein 1 (Saccharomyces cerevisiae (strain ATCC 204508 / S288c) (Baker's yeast)) (UniProt P32657); test: ScCHD-1 Enzyme Inhibition Assay; type: functional; conditions: 30 µM; further: in the data most compounds retested in dose-response had high values
# Chromo domain-containing protein 1 (Saccharomyces cerevisiae (strain ATCC 204508 / S288c) (Baker's yeast)), sequence (P32657 whole entry, the tested form may be a part): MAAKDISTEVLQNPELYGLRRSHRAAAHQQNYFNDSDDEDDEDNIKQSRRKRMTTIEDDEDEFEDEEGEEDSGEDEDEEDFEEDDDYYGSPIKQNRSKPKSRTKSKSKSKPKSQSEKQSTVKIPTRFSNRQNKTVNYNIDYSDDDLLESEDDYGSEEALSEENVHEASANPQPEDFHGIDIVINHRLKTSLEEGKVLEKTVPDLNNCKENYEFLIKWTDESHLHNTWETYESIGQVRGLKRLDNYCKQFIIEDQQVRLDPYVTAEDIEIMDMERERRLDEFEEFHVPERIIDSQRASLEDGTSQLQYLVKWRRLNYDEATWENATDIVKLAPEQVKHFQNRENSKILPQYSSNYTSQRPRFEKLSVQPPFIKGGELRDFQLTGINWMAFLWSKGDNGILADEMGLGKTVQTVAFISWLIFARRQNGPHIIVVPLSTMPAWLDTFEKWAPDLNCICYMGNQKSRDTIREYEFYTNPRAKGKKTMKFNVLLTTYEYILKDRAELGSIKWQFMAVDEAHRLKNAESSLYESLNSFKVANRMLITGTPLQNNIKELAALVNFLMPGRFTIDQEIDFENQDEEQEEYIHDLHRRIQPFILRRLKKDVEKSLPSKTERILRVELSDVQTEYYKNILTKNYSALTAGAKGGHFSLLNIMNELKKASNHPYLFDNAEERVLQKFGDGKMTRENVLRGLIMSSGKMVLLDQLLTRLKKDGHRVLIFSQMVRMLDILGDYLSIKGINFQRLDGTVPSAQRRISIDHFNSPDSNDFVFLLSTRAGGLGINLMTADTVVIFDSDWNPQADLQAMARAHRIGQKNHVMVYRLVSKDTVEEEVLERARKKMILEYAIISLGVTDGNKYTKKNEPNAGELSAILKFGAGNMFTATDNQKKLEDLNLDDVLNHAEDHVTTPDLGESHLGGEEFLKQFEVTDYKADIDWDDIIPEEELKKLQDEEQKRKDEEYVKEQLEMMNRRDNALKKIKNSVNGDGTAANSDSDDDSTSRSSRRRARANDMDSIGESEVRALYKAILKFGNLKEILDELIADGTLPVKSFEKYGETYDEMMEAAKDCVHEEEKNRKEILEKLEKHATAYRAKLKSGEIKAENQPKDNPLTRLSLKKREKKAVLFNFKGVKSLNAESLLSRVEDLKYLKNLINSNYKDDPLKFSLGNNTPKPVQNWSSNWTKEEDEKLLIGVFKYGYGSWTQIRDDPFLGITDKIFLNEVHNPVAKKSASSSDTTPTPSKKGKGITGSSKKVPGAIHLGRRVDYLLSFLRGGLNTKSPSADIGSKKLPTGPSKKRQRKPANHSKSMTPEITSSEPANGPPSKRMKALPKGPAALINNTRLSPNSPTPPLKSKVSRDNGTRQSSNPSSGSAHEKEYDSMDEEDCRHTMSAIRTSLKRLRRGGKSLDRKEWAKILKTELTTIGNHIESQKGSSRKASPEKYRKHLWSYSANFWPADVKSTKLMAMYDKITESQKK
# Sialic acid-binding Ig-like lectin 9 (Homo sapiens), sequence (Q9Y336 whole entry): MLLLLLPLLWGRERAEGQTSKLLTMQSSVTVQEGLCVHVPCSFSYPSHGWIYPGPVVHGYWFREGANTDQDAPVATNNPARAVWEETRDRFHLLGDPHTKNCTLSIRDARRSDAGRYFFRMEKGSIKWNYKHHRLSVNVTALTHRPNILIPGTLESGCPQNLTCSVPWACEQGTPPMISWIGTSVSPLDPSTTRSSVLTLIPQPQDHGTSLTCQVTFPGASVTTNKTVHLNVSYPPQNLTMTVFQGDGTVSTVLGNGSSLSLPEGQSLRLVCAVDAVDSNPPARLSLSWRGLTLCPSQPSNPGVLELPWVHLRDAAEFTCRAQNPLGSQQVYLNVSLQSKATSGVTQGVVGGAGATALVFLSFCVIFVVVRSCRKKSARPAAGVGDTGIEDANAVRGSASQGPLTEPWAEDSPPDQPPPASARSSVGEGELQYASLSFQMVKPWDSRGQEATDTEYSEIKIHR
# Protein translocase subunit SecA (Escherichia coli (strain K12)), sequence (P10408 whole entry): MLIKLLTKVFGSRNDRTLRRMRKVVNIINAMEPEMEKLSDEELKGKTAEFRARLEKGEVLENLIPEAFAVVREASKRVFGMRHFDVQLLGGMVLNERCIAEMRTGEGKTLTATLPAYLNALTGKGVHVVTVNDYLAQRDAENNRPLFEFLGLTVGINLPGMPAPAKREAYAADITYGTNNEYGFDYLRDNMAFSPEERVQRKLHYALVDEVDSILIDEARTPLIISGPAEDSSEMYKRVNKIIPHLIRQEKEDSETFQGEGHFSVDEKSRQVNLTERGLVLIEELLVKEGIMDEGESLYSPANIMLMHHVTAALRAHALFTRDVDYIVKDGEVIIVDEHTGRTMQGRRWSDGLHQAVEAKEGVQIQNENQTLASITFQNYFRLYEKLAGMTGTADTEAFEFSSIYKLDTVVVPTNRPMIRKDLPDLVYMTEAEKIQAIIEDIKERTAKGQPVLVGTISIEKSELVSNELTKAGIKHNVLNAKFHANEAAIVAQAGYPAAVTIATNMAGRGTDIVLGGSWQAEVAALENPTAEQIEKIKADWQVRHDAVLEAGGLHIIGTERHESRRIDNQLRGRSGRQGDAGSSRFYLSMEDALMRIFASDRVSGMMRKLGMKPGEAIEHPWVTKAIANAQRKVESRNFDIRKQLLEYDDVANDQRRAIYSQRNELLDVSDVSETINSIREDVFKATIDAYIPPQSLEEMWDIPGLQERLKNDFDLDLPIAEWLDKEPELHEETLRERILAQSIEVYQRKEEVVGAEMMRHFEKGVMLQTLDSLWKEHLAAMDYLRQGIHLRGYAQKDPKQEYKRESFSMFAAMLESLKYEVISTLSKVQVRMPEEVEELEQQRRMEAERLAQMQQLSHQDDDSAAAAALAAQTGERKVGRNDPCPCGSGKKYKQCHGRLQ
SMILES,Percent Effect [1] [%],Percent Effect [2] [%],Percent Effect [3] [%],Percent Effect [4] [%],Percent Effect [5] [%],Percent Effect [6] [%],Percent Effect [7] [%],Percent Effect [8] [%],Percent Effect [9] [%],Percent Effect [10] [%],Percent Effect [11] [%]
Cc1nc(CN2CCc3ncnc(C)c3CC2)cs1,-4.35,0,0.161,1.66,4.99,3.5,10.3,-27.4,2.16,7.69,4.23
O=S(=O)(CCN1CCOC(Cn2cncn2)C1)c1ccccc1 (stereo unspecified),-1.18,5.41,-4.67,12.3,3.81,2.23,-0.0858,-5.62,0,3.7,-11.6
CC(C(=O)NCc1ccc(-n2cncn2)nc1)n1ccnc1 (stereo unspecified),-3.77,2.6,0.227,15,2.25,1.05,-1.21,-15.5,2.86,2.35,-8.54
Cc1cnn(CC2CCCN2C(=O)c2ccc3[nH]nnc3c2)c1 (stereo unspecified),-1.48,8.86,-1.94,-8.54,2.97,-2.8,17.5,2.88,1.04,10.1,-4.85
c1ccc(-n2cc(CN3CCCC(Cn4cncn4)C3)nn2)cc1 (stereo unspecified),-2.56,3.8,7.41,3.66,-3.79,-0.215,15.4,12.2,7.29,12.7,-25.5
CNc1cncc(C2CCCN2C(=O)c2ccc3oc(=O)n(C)c3c2)n1 (stereo unspecified),-2.39,14.9,8.4,-7.77,3.36,0.696,9.36,-8.91,5.38,3.9,-16.2
CCc1nc(C2CCCN(C(=O)CCn3ccccc3=O)C2)no1 (stereo unspecified),-2.1,0,-7.52,-0.82,8.08,-1.15,1.34,-13.7,-0.49,0,2.66
CN1C(=O)CC(C(=O)O)C12CCN(Cc1ccc(Cl)cc1F)CC2 (stereo unspecified),-2.86,10.7,-8,3.22,-0.487,2.6,10.1,10.2,6.01,21,-6.2
Cc1cc(CN(Cc2cccs2)CC2CCCO2)no1 (stereo unspecified),-4.05,1.27,10.8,3.07,-1.33,4.95,6,6.19,-5.21,0,16.7
Cn1nc(CNC(=O)C2CCCC2)cc1C1CC1,-6.17,10.4,-2.49,-7.84,5.23,-0.645,2.79,6.93,0,16.7,-8.08
O=C(c1cccc(Cl)c1)N1CC[C@H]2[C@H]1CCN2CC1CCOCC1,-2.38,0,10.3,0.0847,0.197,1.17,9.78,-5.51,4.25,3.85,-5.25
Cc1ccc(OCC(=O)NCC(C)C)nc1,-6.24,13.7,-6.5,6.61,6.94,1.2,4.37,1.54,8.33,11.1,-8.95
Cn1ccnc1CN1CCN(CC(O)c2ccc(F)c(F)c2)CC1 (stereo unspecified),-8.39,10.4,-6.83,-0.647,-6.93,1.42,0.507,29.6,0,-2.44,-2.48
COCCN(C)Cc1ccc(OC)c(OC(F)F)c1,-0.72,0,2.88,0.875,-20.8,6.9,0.499,-9.7,-1.07,-6.17,2.42
Cc1nnc(NCc2cccnc2N(C)C)c(C#N)c1C,-0.868,-5.41,-22.1,9.49,2.88,-4.25,-2.87,6.79,2.97,6.1,0.273
CS(=O)(=O)NCCCN1CCCC1c1ccccc1 (stereo unspecified),-4.36,5.06,-1.23,6.79,1.42,3.04,3.03,-31.1,7.39,13.9,-5.84
CN1CCCc2cc(NC(=O)N3CCOC(C(N)=O)C3)ccc21 (stereo unspecified),4.12,21.9,34.2,5.33,5.75,-1.2,10.5,14.3,8.33,21,-3.37
CCc1nc(CN2CCCN(C(=O)C(C)n3ccnc3)CC2)cs1 (stereo unspecified),-2.92,5.2,3.99,3.63,3.75,-5.69,21.1,-7.97,5.83,9.76,-4.4
CCCn1[nH]cc/c1=N\C(=O)CN1CCn2c(nnc2C2CC2)C1,-2.72,21.1,-11.3,-5.47,-4.13,3.83,16.5,22.7,5.39,9.76,-10.1
COCCNC(=O)[C@H]1CN(Cc2scnc2C)C[C@H]2OCC[C@@H]12,-3.71,5.48,0.0499,5.36,3.77,1.2,1.11,4.51,5.21,16.1,1.51
Cc1nnc2n1CCN(C(=O)c1cc(C)n(-c3ccccn3)c1C)C2,-5.88,13.2,-9.47,3.77,-1.03,3.6,17,4.26,4.43,13.6,2.79
